Measurements published in the supplement of paper PMC4466140.

Legend:
Test in all cases: SPOT peptide array binding signal intensity (averaged, normalized) (arbitrary units (background-subtracted, floor 0; scale differs between SH3 domains)); higher = stronger binding of the SH3 domain to the peptide
SpBzz1-D2 = target: SpBzz1-D2
Procedure, shortened: (§1)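 Four yeast species supplied the SH3 domains, which were expressed as GST fusions in E. coli BL21(DE3) and purified on glutathione Sepharose. Incubation with cellulose membranes carrying synthetic 15-mer peptides, cysteines exchanged for serines, ran overnight at 4°C at 10 μg/ml in TBS-based blocking buffer. Binding signal is reported as normalized, background-subtracted spot intensity averaged over replicates, in arbitrary units not shared between domains.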

SpCyk3 = target: SpCyk3
Procedure, shortened: as §1

SpHof1 = target: SpHof1
Procedure, shortened: as §1

SpHof1-2 = target: SpHof1-2
Procedure, shortened: as §1

SpHof1-3 = target: SpHof1-3
Procedure, shortened: as §1

SpHse1 = target: SpHse1
Procedure, shortened: as §1

SpLsb1 = target: SpLsb1
Procedure, shortened: as §1

SpLsb4 = target: SpLsb4
Procedure, shortened: as §1

SpMyo1 = target: SpMyo1
Procedure, shortened: as §1

SpNbp2 = target: SpNbp2
Procedure, shortened: as §1

SpPex13 = target: SpPex13
Procedure, shortened: as §1

SpRvs167 = target: SpRvs167
Procedure, shortened: as §1

SpSla1-D1-D2 = target: SpSla1-D1-D2
Procedure, shortened: as §1

SpSla1-D3 = target: SpSla1-D3
Procedure, shortened: as §1

AgAbp1 = target: AgAbp1
Procedure, shortened: as §1

AgBbc1 = target: AgBbc1
Procedure, shortened: as §1

AgBem1-D1 = target: AgBem1-D1
Procedure, shortened: as §1

AgBzz1-D1 = target: AgBzz1-D1
Procedure, shortened: as §1

AgBzz1-D2 = target: AgBzz1-D2
Procedure, shortened: as §1

AgCyk3 = target: AgCyk3
Procedure, shortened: as §1

AgFus1 = target: AgFus1
Procedure, shortened: as §1

AgHof1 = target: AgHof1
Procedure, shortened: as §1

AgHse1 = target: AgHse1
Procedure, shortened: as §1

AgLsb1 = target: AgLsb1
Procedure, shortened: as §1

AgLsb4 = target: AgLsb4
Procedure, shortened: as §1

AgMyo5 = target: AgMyo5
Procedure, shortened: as §1

AgNbp2 = target: AgNbp2
Procedure, shortened: as §1

AgRvs167 = target: AgRvs167
Procedure, shortened: as §1

AgSho1 = target: AgSho1
Procedure, shortened: as §1

AgSla1-D1-D2 = target: AgSla1-D1-D2
Procedure, shortened: as §1

AgSla1-D3 = target: AgSla1-D3
Procedure, shortened: as §1

CaAbp1-D1 = target: CaAbp1-D1
Procedure, shortened: as §1

CaAbp1-D2 = target: CaAbp1-D2
Procedure, shortened: as §1

CaBbc1 = target: CaBbc1
Procedure, shortened: as §1

CaBem1-D1 = target: CaBem1-D1
Procedure, shortened: as §1

CaBzz1-D1 = target: CaBzz1-D1
Procedure, shortened: as §1

CaBzz1-D2 = target: CaBzz1-D2
Procedure, shortened: as §1

CaCyk3 = target: CaCyk3
Procedure, shortened: as §1

CaFus1 = target: CaFus1
Procedure, shortened: as §1

CaHof1 = target: CaHof1
Procedure, shortened: as §1

CaHse1 = target: CaHse1
Procedure, shortened: as §1

CaLsb1 = target: CaLsb1
Procedure, shortened: as §1

CaLsb4 = target: CaLsb4
Procedure, shortened: as §1

CaMyo5 = target: CaMyo5
Procedure, shortened: as §1

CaNbp2 = target: CaNbp2
Procedure, shortened: as §1

CaRvs167 = target: CaRvs167
Procedure, shortened: as §1

CaRvs167-3 = target: CaRvs167-3
Procedure, shortened: as §1

CaSho1 = target: CaSho1
Procedure, shortened: as §1

CaSla1-D1-D2 = target: CaSla1-D1-D2
Procedure, shortened: as §1

CaSla1-D3 = target: CaSla1-D3
Procedure, shortened: as §1

ScAbp1 = target: ScAbp1
Procedure, shortened: as §1

ScBbc1 = target: ScBbc1
Procedure, shortened: as §1

ScBem1-D1 = target: ScBem1-D1
Procedure, shortened: as §1

ScBzz1-D1 = target: ScBzz1-D1
Procedure, shortened: as §1

ScBzz1-D2 = target: ScBzz1-D2
Procedure, shortened: as §1

ScCyk3 = target: ScCyk3
Procedure, shortened: as §1

ScFus1 = target: ScFus1
Procedure, shortened: as §1

ScHof1 = target: ScHof1
Procedure, shortened: as §1

ScHse1 = target: ScHse1
Procedure, shortened: as §1

ScLsb1 = target: ScLsb1
Procedure, shortened: as §1

ScLsb2 = target: ScLsb2
Procedure, shortened: as §1

ScLsb3 = target: ScLsb3
Procedure, shortened: as §1

ScLsb4 = target: ScLsb4
Procedure, shortened: as §1

ScMyo3 = target: ScMyo3
Procedure, shortened: as §1

ScMyo5 = target: ScMyo5
Procedure, shortened: as §1

ScNbp2 = target: ScNbp2
Procedure, shortened: as §1

ScPex13 = target: ScPex13
Procedure, shortened: as §1

ScRvs167 = target: ScRvs167
Procedure, shortened: as §1

ScSho1 = target: ScSho1
Procedure, shortened: as §1

ScSla1-D1-D2 = target: ScSla1-D1-D2
Procedure, shortened: as §1

ScSla1-D3 = target: ScSla1-D3
Procedure, shortened: as §1

SpAbp1-D1 = target: SpAbp1-D1
Procedure, shortened: as §1

SpBbc1 = target: SpBbc1
Procedure, shortened: as §1

SpBzz1-D1 = target: SpBzz1-D1
Procedure, shortened: as §1

B1: unnamed (peptide)
chain: KTRLRPAFIQQLWSS
- SPOT peptide array binding signal intensity (SpBzz1-D2): 1
- SPOT peptide array binding signal intensity (SpCyk3): 5
- SPOT peptide array binding signal intensity (SpHof1): 117
- SPOT peptide array binding signal intensity (SpHof1-2): 13.2
- SPOT peptide array binding signal intensity (SpHof1-3): 571
- SPOT peptide array binding signal intensity (SpHse1): 696
- SPOT peptide array binding signal intensity (SpLsb1): ≤ 0
- SPOT peptide array binding signal intensity (SpLsb4): 7
- SPOT peptide array binding signal intensity (SpMyo1): 3
- SPOT peptide array binding signal intensity (SpNbp2): 58.5
- SPOT peptide array binding signal intensity (SpPex13): 17
- SPOT peptide array binding signal intensity (SpRvs167): 6.67
- SPOT peptide array binding signal intensity (SpSla1-D1-D2): ≤ 0
- SPOT peptide array binding signal intensity (SpSla1-D3): 8

B2: unnamed (peptide)
chain: LPMNIQPDLPPRKIM
- SPOT peptide array binding signal intensity (AgAbp1): 11.5
- SPOT peptide array binding signal intensity (AgBbc1): 73.8
- SPOT peptide array binding signal intensity (AgBem1-D1): 263
- SPOT peptide array binding signal intensity (AgBzz1-D1): ≤ 0
- SPOT peptide array binding signal intensity (AgBzz1-D2): 5
- SPOT peptide array binding signal intensity (AgCyk3): 6
- SPOT peptide array binding signal intensity (AgFus1): 301
- SPOT peptide array binding signal intensity (AgHof1): 109
- SPOT peptide array binding signal intensity (AgHse1): 139
- SPOT peptide array binding signal intensity (AgLsb1): 904
- SPOT peptide array binding signal intensity (AgLsb4): 3030
- SPOT peptide array binding signal intensity (AgMyo5): ≤ 0
- SPOT peptide array binding signal intensity (AgNbp2): 152
- SPOT peptide array binding signal intensity (AgRvs167): 525
- SPOT peptide array binding signal intensity (AgSho1): 218
- SPOT peptide array binding signal intensity (AgSla1-D1-D2): ≤ 0
- SPOT peptide array binding signal intensity (AgSla1-D3): 2.5
- SPOT peptide array binding signal intensity (CaAbp1-D1): 63.5
- SPOT peptide array binding signal intensity (CaAbp1-D2): 59.5
- SPOT peptide array binding signal intensity (CaBbc1): 423
- SPOT peptide array binding signal intensity (CaBem1-D1): 42
- SPOT peptide array binding signal intensity (CaBzz1-D1): 290
- SPOT peptide array binding signal intensity (CaBzz1-D2): 98.2
- SPOT peptide array binding signal intensity (CaCyk3): 15
- SPOT peptide array binding signal intensity (CaFus1): 1460
- SPOT peptide array binding signal intensity (CaHof1): ≤ 0
- SPOT peptide array binding signal intensity (CaHse1): 224
- SPOT peptide array binding signal intensity (CaLsb1): 16.2
- SPOT peptide array binding signal intensity (CaLsb4): 7000
- SPOT peptide array binding signal intensity (CaMyo5): 60
- SPOT peptide array binding signal intensity (CaNbp2): 410
- SPOT peptide array binding signal intensity (CaRvs167): 1050
- SPOT peptide array binding signal intensity (CaRvs167-3): 0.5
- SPOT peptide array binding signal intensity (CaSho1): 799
- SPOT peptide array binding signal intensity (CaSla1-D1-D2): 409
- SPOT peptide array binding signal intensity (CaSla1-D3): 242
- SPOT peptide array binding signal intensity (ScAbp1): 16
- SPOT peptide array binding signal intensity (ScBbc1): 7.5
- SPOT peptide array binding signal intensity (ScBem1-D1): 1
- SPOT peptide array binding signal intensity (ScBzz1-D1): 13
- SPOT peptide array binding signal intensity (ScBzz1-D2): 10.5
- SPOT peptide array binding signal intensity (ScCyk3): 9
- SPOT peptide array binding signal intensity (ScFus1): 510
- SPOT peptide array binding signal intensity (ScHof1): ≤ 0
- SPOT peptide array binding signal intensity (ScHse1): 92
- SPOT peptide array binding signal intensity (ScLsb1): 362
- SPOT peptide array binding signal intensity (ScLsb2): 218
- SPOT peptide array binding signal intensity (ScLsb3): 5190
- SPOT peptide array binding signal intensity (ScLsb4): 3270
- SPOT peptide array binding signal intensity (ScMyo3): 14
- SPOT peptide array binding signal intensity (ScMyo5): 0.75
- SPOT peptide array binding signal intensity (ScNbp2): 348
- SPOT peptide array binding signal intensity (ScPex13): 234
- SPOT peptide array binding signal intensity (ScRvs167): 2170
- SPOT peptide array binding signal intensity (ScSho1): 682
- SPOT peptide array binding signal intensity (ScSla1-D1-D2): 192
- SPOT peptide array binding signal intensity (ScSla1-D3): 212
- SPOT peptide array binding signal intensity (SpAbp1-D1): 48
- SPOT peptide array binding signal intensity (SpBbc1): ≤ 0
- SPOT peptide array binding signal intensity (SpBzz1-D1): 362
- SPOT peptide array binding signal intensity (SpBzz1-D2): 5.5
- SPOT peptide array binding signal intensity (SpCyk3): 9.5
- SPOT peptide array binding signal intensity (SpHof1): 21.5
- SPOT peptide array binding signal intensity (SpHof1-2): 18.2
- SPOT peptide array binding signal intensity (SpHof1-3): 11
- SPOT peptide array binding signal intensity (SpHse1): 174
- SPOT peptide array binding signal intensity (SpLsb1): 160
- SPOT peptide array binding signal intensity (SpLsb4): 4630
- SPOT peptide array binding signal intensity (SpMyo1): 75
- SPOT peptide array binding signal intensity (SpNbp2): 59
- SPOT peptide array binding signal intensity (SpPex13): 42.5
- SPOT peptide array binding signal intensity (SpRvs167): 2340
- SPOT peptide array binding signal intensity (SpSla1-D1-D2): 2.5
- SPOT peptide array binding signal intensity (SpSla1-D3): 148

B3: unnamed (peptide)
chain: AAHKTKPSIPPKKVE
- SPOT peptide array binding signal intensity (AgAbp1): 1520
- SPOT peptide array binding signal intensity (AgBbc1): ≤ 0
- SPOT peptide array binding signal intensity (AgBem1-D1): ≤ 0
- SPOT peptide array binding signal intensity (AgBzz1-D1): 57.5
- SPOT peptide array binding signal intensity (AgBzz1-D2): 5.5
- SPOT peptide array binding signal intensity (AgCyk3): ≤ 0
- SPOT peptide array binding signal intensity (AgFus1): ≤ 0
- SPOT peptide array binding signal intensity (AgHof1): 20
- SPOT peptide array binding signal intensity (AgHse1): ≤ 0
- SPOT peptide array binding signal intensity (AgLsb1): ≤ 0
- SPOT peptide array binding signal intensity (AgLsb4): ≤ 0
- SPOT peptide array binding signal intensity (AgMyo5): 3.75
- SPOT peptide array binding signal intensity (AgNbp2): ≤ 0
- SPOT peptide array binding signal intensity (AgRvs167): 1
- SPOT peptide array binding signal intensity (AgSho1): 8
- SPOT peptide array binding signal intensity (AgSla1-D1-D2): ≤ 0
- SPOT peptide array binding signal intensity (AgSla1-D3): 3.25
- SPOT peptide array binding signal intensity (CaAbp1-D1): 2440
- SPOT peptide array binding signal intensity (CaAbp1-D2): 6290
- SPOT peptide array binding signal intensity (CaBbc1): 42
- SPOT peptide array binding signal intensity (CaBem1-D1): ≤ 0
- SPOT peptide array binding signal intensity (CaBzz1-D1): 257
- SPOT peptide array binding signal intensity (CaBzz1-D2): 243
- SPOT peptide array binding signal intensity (CaCyk3): ≤ 0
- SPOT peptide array binding signal intensity (CaFus1): ≤ 0
- SPOT peptide array binding signal intensity (CaHof1): 1.5
- SPOT peptide array binding signal intensity (CaHse1): 13.2
- SPOT peptide array binding signal intensity (CaLsb1): ≤ 0
- SPOT peptide array binding signal intensity (CaLsb4): ≤ 0
- SPOT peptide array binding signal intensity (CaMyo5): 1
